Data published in PubChem BioAssay (NCI).
Compounds without any hit were thinned out: in the full panel of roughly 79,000, 15% have a hit. Values without a mark were called inactive. The source made the active and inactive calls. No stated cut-off is given here; in the data, active means growth inhibition above about 70%; inactive means the rest.

Legend:
[1] = NCI Yeast Anticancer Drug Screen. Data for the rad50 strain (AID 155);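 further: 0% = growth of vehicle-only cultures of the same strain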; settings: S. cerevisiae rad50 strain growth inhibition, stronger effect = higher value
Outline: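 A DNA repair-deficient yeast mutant serves as the test organism; compound-induced growth inhibition is calculated against vehicle-treated cells.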

[2] = NCI Yeast Anticancer Drug Screen. Data for the mec2-1 strain (AID 157); settings: S. cerevisiae mec2-1 strain, stronger effect = higher value
Outline: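 Vehicle-treated cultures served as reference for growth inhibition of compound-exposed mec2-1 yeast.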

[3] = NCI Yeast Anticancer Drug Screen. Data for the sgs1 mgt1 strain (AID 161);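 further: 0% = growth of cultures given vehicle only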; settings: S. cerevisiae sgs1 mgt1 strain, stronger effect = higher value
Outline: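 Genetically altered yeast, compound exposure, growth inhibition relative to vehicle.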

[4] = NCI Yeast Anticancer Drug Screen. Data for the cln2 rad14 strain (AID 165);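 further: 0% = growth equal to vehicle treated cultures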; settings: S. cerevisiae cln2 rad14 strain, stronger effect = higher value
Outline: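 Each compound was tested on cln2 rad14 yeast. Inhibition of growth was calculated against vehicle-exposed controls.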

[5] = NCI Yeast Anticancer Drug Screen. Data for the bub3 strain (AID 167); settings: S. cerevisiae bub3 mutant strain, stronger effect = higher value
Outline: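 Inhibition values come from growth of compound-treated mutant yeast normalised to vehicle-treated controls.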

[6] = NCI Yeast Anticancer Drug Screen. Data for the mlh1 rad18 strain (AID 175); settings: S. cerevisiae mlh1 rad18 strain growth inhibition, stronger effect = higher value
Outline: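 Vehicle-treated cultures served as the reference for growth inhibition in a yeast strain carrying DNA damage repair alterations exposed to each compound.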

[7] = at 5.0 µM (retest, dose inferred, filed as 0.5)
[8] = at 50.0 µM (retest, dose inferred, filed as 5.0)

SMILES | growth inhibition [1, 7] [%] | growth inhibition [1, 8] | growth inhibition ([1]; at 50.0 µM) | growth inhibition [2, 7] [%] | growth inhibition [2, 8] | growth inhibition ([2]; at 50.0 µM) | growth inhibition [3, 7] [%] | growth inhibition [3, 8] | growth inhibition ([3]; at 50.0 µM) | growth inhibition [4, 7] [%] | growth inhibition [4, 8] | growth inhibition ([4]; at 50.0 µM) | growth inhibition [5, 7] [%] | growth inhibition [5, 8] | growth inhibition ([5]; at 50.0 µM) | growth inhibition [6, 7] [%] | growth inhibition [6, 8] | growth inhibition ([6]; at 50.0 µM)
O=C1/C(=C/c2cccc([N+](=O)[O-])c2)Sc2scc(-c3ccc([N+](=O)[O-])cc3)[n+]21 | 7 | 97% (active) | 85.2% (active) | -3 | 98% (active) | 62% | 6 | 97% (active) | 94.9% (active) | -15 | 97% (active) | 59.1% | -18 | 98% (active) | 93.1% (active) | 11 | 97% (active) | 93.8% (active)
O=C(CSc1nnc(Cc2ccccc2)o1)Nc1ccc(Cl)cc1 | -20 | 87% (active) | 16.1% | -5 | 54% | 15.2% | -1 | 80% (active) | 48.6% | 18 | 79% (active) | 35% | 4 | 91% (active) | 26.2% | -5 | 91% (active) | 28.8%
C1=NN(c2ccccc2)C2c3ccccc3CCCC12 (configuration not stated) | 8 | 98% (active) | 99.2% (active) | 18 | 99% (active) | 98.7% (active) | 8 | 99% (active) | 99% (active) | -4 | 98% (active) | 98.8% (active) | 5 | 99% (active) | 99.1% (active) | -2 | 99% (active) | 98.7% (active)
Cc1c2ccccc2cc2c1ccc1cccc(F)c12 | 4 | 90% (active) | 84.4% (active) | 11 | 95% (active) | 48% | 1 | 87% (active) | 80.7% (active) | 8 | 93% (active) | 23.9% | 4 | 91% (active) | 79% (active) | 10 | 92% (active) | 59.1%
Cc1ccc(C)c(C(=O)CCN)c1 | -2 | 5% | 3.45% | 1 | 1% | -10.7% | 0 | -2% | 0.3% | 6 | 2% | 84.8% (active) | 7 | 8% | -5.3% | 2 | 6% | 3.55%
C[n+]1c(/C=C/c2ccccc2Cl)ccc2ccccc21 | -3 | 37% | 98.7% (active) | 2 | 80% (active) | 99% (active) | -8 | 35% | 99.2% (active) | 0 | 34% | 98.5% (active) | -5 | 33% | 98.8% (active) | -8 | 48% | 98.8% (active)
N#[N+]c1c([O-])ccc2nc3ccccc3nc12 | -101 | 12% | 68.4% | -43 | -45% | 40.7% | -56 | -30% | 10.2% | -52 | -65% | -1.5% | -59 | -69% | -14.9% | -114 | -56% | 66.9%
CCOC(=O)C(=Cn1c(=S)[nH]c2ccc([N+](=O)[O-])cc21)C(=O)OCC | 33 | 53% | -36.2% | 17 | 22% | -35.2% | 33 | 41% | 0.75% | 20 | 25% | 13.9% | 26 | 29% | -37.2% | 33 | 46% | -40.2%
CC(=O)OCC1OC(n2ncc3c(Sc4c([N+](=O)[O-])ncn4C)ncnc32)C(OC(C)=O)C1OC(C)=O (configuration not stated) | 23 | 99% (active) | 99.3% (active) | 25 | 100% (active) | 99.4% (active) | 47 | 99% (active) | 99.5% (active) | 2 | 99% (active) | 99.4% (active) | 16 | 99% (active) | 99% (active) | 18 | 99% (active) | 98.8% (active)
